High-throughput results: PubChem BioAssay, National Center for Advancing Translational Sciences (NCATS)
Compounds with a hit are over-represented: about 7.8% of the library has one in this group of screens.
HCMV inh: qHTS Assay for inhibitors of the human cytomegalovirus (HCMV). HFF cells, HCMV-luciferase reporter, 72 h; stronger effect = lower value. activity change, negative = inhibition, % at 57.5 µM. hit rate 4.5% among 410,000. AID 1259415, 2018; in the data active = activity change below about -60%; inconclusive = no clear call, values can overlap the other calls; inactive = above about -39%
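Inhibition of viral replication was scored as loss of reporter luminescence in HFFs infected with HCMV-luciferase (MOI 1 PFU/cell) for 72 h; compounds tested at 2 doses, normalized to buffer and Salinomycin controls.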
Vaccinia mCherry: qHTS for Stage-Specific Inhibitors of Vaccinia Orthopoxvirus: mCherry Reporter Primary qHTS; Vaccinia virus mCherry reporter infection, fluorescence; Potency, µM (top dose mostly 36.5 µM), usual class: inhibitors; hit rate 0.63% among 310,000; AID 720579, 2013; calls by dose curve; tested in A549 cells; also: nearly all actives have a fitted effect of over 35% in size
Vaccinia Venus: qHTS for Stage-Specific Inhibitors of Vaccinia Orthopoxvirus: Venus Reporter Primary qHTS. Vaccinia virus Venus reporter expression, fluorescence. Potency, µM (doses to about 36.5 µM), hits mostly inhibitors. hit rate 0.46% among 330,000. AID 720580, 2013; calls by dose curve; tested in A549 cells; also: nearly all actives have a fitted effect of over 30% in size
HCV inhibitor: qHTS Assay for Inhibitors of Hepatitis C Virus (HCV); AID 651820, 2012; Huh7.5.1 HCVcc-Cre infection, luciferase reporter, 44 h; Potency, µM (doses to about 41.8 µM), hits mostly inhibitors; hit rate 3.4% among 340,000; active = well fitted inhibition curve with a large enough effect; inconclusive = small, poorly fitted or top-dose-only effect, or another doubt; inactive = no such curve, though single readings can be large or run the other way
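Whole-lifecycle infectious HCVcc-Cre system; cells 1,000/well, compound then virus (~0.5 moi) added 4 h after plating, 44 h culture. Luciferase read 15 sec following 15 min substrate incubation, room temp.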
MARV entry inh: qHTS for inhibitors of binding or entry into cells for Marburg Virus. hit rate 1.8% among 300,000. Potency, µM (titrated, usually from 37.8 µM), hits mostly inhibitors. Marburg virus pseudotyped entry inhibition, cell reporter. AID 540276, 2011; calls by dose curve; tested in HEK293 cells
LASV entry inh: qHTS for Inhibitors of binding or entry into cells for Lassa Virus; Lassa virus pseudotype entry inhibition, cell reporter; Potency, µM (highest dose often 37.9 µM), usual class: inhibitors; hit rate 1.2% among 300,000; calls by dose curve; tested in HEK293 cells; also: nearly all actives have a fitted effect of over 50% in size
Each line names hits and unclear results; the compound was inactive in the other large screens; ! = not confirmed by another sample.

COc1ccc(OC)c(-c2nnc3n2N=C(c2ccc(OC)c(OC4CCOC4)c2)CS3)c1 (stereo not given)	HCMV inh -75.3 (no result: Vaccinia mCherry, Vaccinia Venus, HCV inhibitor, MARV entry inh, LASV entry inh)
CCN(CC)S(=O)(=O)c1cccc(C(=O)Nc2ccc(S(=O)(=O)NC3=NCCCCC3)cc2)c1	HCMV inh -62
Cc1ccc(OCCN2CCN(c3ncnc4sc(C)c(C)c34)CC2)cc1	HCMV inh -99, HCV inhibitor 2.5µM, MARV entry inh inconclusive, LASV entry inh inconclusive (no result: Vaccinia mCherry, Vaccinia Venus)
COc1ccccc1-c1c(C)nn2c(N3CCCCCC3)cc(C)nc12	HCMV inh -95.9, Vaccinia mCherry inconclusive, Vaccinia Venus inconclusive, HCV inhibitor 12.6µM, MARV entry inh inconclusive, LASV entry inh inconclusive
Clc1ccccc1Nc1nc(-c2ccncc2)nc2ccccc12	HCV inhibitor 7.1µM (no result: Vaccinia mCherry, Vaccinia Venus, MARV entry inh, LASV entry inh)
CCOc1cc(/C=N\Nc2nc(Nc3ccccc3)nc(N3CCOCC3)n2)ccc1OC(=O)c1ccco1	Vaccinia mCherry inconclusive, Vaccinia Venus inconclusive, HCV inhibitor inconclusive, MARV entry inh 3.26µM, LASV entry inh inconclusive
CCc1nc2c(oc3ccccc32)c(=O)[nH]1	MARV entry inh inconclusive (no result: Vaccinia mCherry)
Cc1ccc(-c2csc(NC(=O)c3ccc(S(=O)(=O)N4CCc5ccccc54)cc3)n2)cc1	HCMV inh inconclusive, HCV inhibitor 4.5µM
COc1ccccc1CNC(=O)CSCc1cnn(-c2ccccc2)c1-n1cccc1	HCV inhibitor inconclusive, LASV entry inh inconclusive (no result: Vaccinia mCherry, Vaccinia Venus)
COc1ccccc1Nc1ncc(C(=O)N2CCN(Cc3ccc(OC)c(OC)c3OC)CC2)c2ccccc12	HCV inhibitor 13µM, MARV entry inh inconclusive, LASV entry inh 13µM
COC(=O)c1c(NC(=O)C2CCCO2)sc2c1CCC2 (stereo not given)	Vaccinia Venus inconclusive, HCV inhibitor 5.62µM (no result: Vaccinia mCherry)
COc1ccc2c(c1)C(n1cccc1)C(=O)N2C (stereo not given)	none (no result: Vaccinia mCherry, Vaccinia Venus, HCV inhibitor, MARV entry inh, LASV entry inh)
COc1ccc(-c2cc(C(=O)NCCN3CCOCC3)c3ccccc3n2)cc1OC	none (no result: HCV inhibitor)
COCOc1cc(OC)ccc1C(=O)C=Cc1ccc([N+](=O)[O-])cc1	LASV entry inh inconclusive (no result: HCMV inh, Vaccinia mCherry, Vaccinia Venus, HCV inhibitor)
Cc1ccc(S(=O)(=O)N2CCOCC2)cc1C(=O)Nc1ccccc1C(=O)O	LASV entry inh inconclusive (no result: HCV inhibitor)
Cc1nc2sccn2c1CN1CCC2(CC1)CC2C(=O)Nc1ccc2c(c1)OCO2 (stereo not given)	none (no result: HCMV inh, HCV inhibitor, MARV entry inh, LASV entry inh)
Cc1ccc(SCC2(O)CCN(C(=O)c3ccc(Cl)cc3)CC2)cc1	HCV inhibitor inconclusive (no result: Vaccinia mCherry)
O=C(CF)N(O)c1ccc(C=Cc2ccccc2)cc1	HCMV inh -79, Vaccinia mCherry inconclusive, Vaccinia Venus inconclusive, HCV inhibitor inconclusive, MARV entry inh 1µM, LASV entry inh 1.1µM
O=C1N=C(N2CCC(Cc3ccccc3)CC2)S/C1=C/c1cn[nH]c1-c1ccccc1	HCV inhibitor inconclusive, MARV entry inh 10µM, LASV entry inh inconclusive (no result: Vaccinia mCherry, Vaccinia Venus)
O=C(Cn1ncc2c3ccccc3n(Cc3ccccc3)c2c1=O)N1CCN(c2ncccn2)CC1	HCV inhibitor 10µM, MARV entry inh inconclusive, LASV entry inh inconclusive (no result: HCMV inh, Vaccinia mCherry, Vaccinia Venus)
COc1ccccc1C(C)NCC(=O)c1c(C)[nH]c2ccccc12 (stereo not given)	none (no result: HCMV inh, HCV inhibitor, MARV entry inh, LASV entry inh)
Cc1ccc(Cn2cc(S(=O)(=O)c3ccc(C(C)C)cc3)c(=O)c3cc4c(cc32)OCO4)cc1	none
COc1ccc(CN2CCN(C(=O)C3CCC(CNS(=O)(=O)c4ccccc4)CC3)CC2)c(OC)c1OC (stereo not given)	HCMV inh -102, HCV inhibitor 3.5µM, MARV entry inh inconclusive
CCn1nc(NC(=O)c2ccco2)c2cc3cc(C)ccc3nc21	Vaccinia mCherry inconclusive, HCV inhibitor inconclusive, MARV entry inh inconclusive
COc1ccc(C2=Nn3c(nnc3-c3ccccc3F)SC2)cc1OCC1CC1	HCMV inh -97.7 (no result: Vaccinia mCherry, Vaccinia Venus, HCV inhibitor, MARV entry inh, LASV entry inh)
COc1ccccc1C1CN(CCNC(=O)c2cscn2)Cc2ccccc2O1 (stereo not given)	none (no result: HCMV inh, HCV inhibitor, MARV entry inh, LASV entry inh)
CC1(C)[C@H](C(=O)NC2CCCCCC2)CC[C@]1(C)C(=O)O	none (no result: HCMV inh, Vaccinia mCherry, Vaccinia Venus, HCV inhibitor, LASV entry inh)
Cc1ccc(S(=O)(=O)Nc2ccc3c(c2)nc2n3CCN(Cc3ccccc3)C2)cc1	HCV inhibitor 15.8µM, MARV entry inh inconclusive, LASV entry inh inconclusive (no result: Vaccinia mCherry, Vaccinia Venus)
COc1ccccc1N(CC(=O)NCCSCc1ccccc1)S(=O)(=O)c1ccc(C)cc1	HCMV inh -63.1!, Vaccinia mCherry inconclusive, Vaccinia Venus inconclusive, HCV inhibitor 25.1µM, MARV entry inh inconclusive, LASV entry inh inconclusive
C=C/C(C)=C/CC1C(=C)CCC2C(C)(C(=O)O)CCCC12C (stereo not given)	none (no result: MARV entry inh, LASV entry inh)
